Measured values: PubChem BioAssay AID1159580 (chemical genetic matrix, 2015)
Out of some 5,500 compounds screened, about 2,000 (36%) were called active. About 18% were inconclusive and are not listed. No stated cut-off is given here; in the data, active means normalized growth mostly below about 0.91 (no sharp cut-off); inconclusive means no clear call, values can overlap the other calls; inactive means mostly above about 0.92. This is one part of the list.

Assay: chemical genetic growth profiling, strain panel (AID 1159580);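 further: tested at 20 µM; growth read once vehicle control cultures reached saturation at 30 °C; 1 = growth at the plate median or of vehicle wells; lower values mean less growth of the strain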
Conditions: growth OD

Measured: normalized growth

Cn1cnc([N+](=O)[O-])c1Sc1ncnc2nc[nH]c12
inactive: S. cerevisiae deletion strains, locus YKL009W, strain mrt4, hits give low values 0.983 | S. cerevisiae deletion strains, locus YKL068W, hits give low values 0.997 | S. cerevisiae deletion strains, locus YKL085W, strain MDH1 (second series), hits give low values 1 | S. cerevisiae deletion strains, locus YKL085W, strain MDH1, hits give low values 1 | S. cerevisiae deletion strains, locus YKL160W, strain elf1, hits give low values 1.04 | S. cerevisiae deletion strains, locus YKL190W, strain CNB1, hits give low values 1.01 | S. cerevisiae deletion strains, locus YKR001C, strain vps1, hits give low values 0.988 | S. cerevisiae deletion strains, locus YKR026C, strain gcn3, hits give low values 1.01 | S. cerevisiae deletion strains, locus YKR091W, strain srl3, hits give low values 1.01 | S. cerevisiae deletion strains, locus YLL001W, strain dnm1, hits give low values 1.02 | S. cerevisiae deletion strains, locus YLL026W, hits give low values 1.03 | S. cerevisiae deletion strains, locus YLL041C, strain sdh2, hits give low values 1.02 | S. cerevisiae deletion strains, locus YLR027C, strain aat2, hits give low values 1.02 | S. cerevisiae deletion strains, locus YLR039C, strain RIC1, hits give low values 1.09 | S. cerevisiae deletion strains, locus YLR058C, strain SHM2, hits give low values 1.01 | S. cerevisiae deletion strains, locus YLR102C, strain apc9, hits give low values 0.993 | S. cerevisiae deletion strains, locus YLR113W, strain HOG1, hits give low values 1.03 | S. cerevisiae deletion strains, locus YLR221C, strain rsa3, hits give low values 1.01 | S. cerevisiae deletion strains, locus YLR258W, strain gsy2, hits give low values 1.02 | S. cerevisiae deletion strains, locus YLR262C, strain YPT6 (second series), hits give low values 0.996 | S. cerevisiae deletion strains, locus YLR262C, strain YPT6, hits give low values 1.1 | S. cerevisiae deletion strains, locus YLR268W, strain sec22, hits give low values 0.981 | S. cerevisiae deletion strains, locus YLR320W, strain mms22, hits give low values 1.01 | S. cerevisiae deletion strains, locus YLR330W, strain CHS5, hits give low values 1.01 | S. cerevisiae deletion strains, locus YLR342W, strain FKS1 (second series), hits give low values 1.01 | S. cerevisiae deletion strains, locus YLR342W, strain FKS1, hits give low values 1.02 | S. cerevisiae deletion strains, locus YLR357W, strain rsc2, hits give low values 1 | S. cerevisiae deletion strains, locus YLR370C, strain arc18, hits give low values 1.03 | S. cerevisiae deletion strains, locus YLR371W, strain rom2, hits give low values 0.984 | S. cerevisiae deletion strains, locus YLR384C, strain iki3, hits give low values 1.03 | S. cerevisiae deletion strains, locus YLR418C, strain cdc73, hits give low values 1 | S. cerevisiae deletion strains, locus YML016C, strain PPZ1, hits give low values 1.02 | S. cerevisiae deletion strains, locus YML032C, strain rad52, hits give low values 0.989 | S. cerevisiae deletion strains, locus YML120C, strain ndi1, hits give low values 0.999 | S. cerevisiae deletion strains, locus YML124C, strain tub3, hits give low values 0.994 | S. cerevisiae deletion strains, locus YMR058W, strain fet3, hits give low values 1.01 | S. cerevisiae deletion strains, locus YMR078C, strain ctf18, hits give low values 0.985 | S. cerevisiae deletion strains, locus YMR125W, strain sto1, hits give low values 1.01 | S. cerevisiae deletion strains, locus YMR129W, hits give low values 1.01 | S. cerevisiae deletion strains, locus YMR205C, strain PFK2, hits give low values 1.02 | S. cerevisiae deletion strains, locus YMR223W, strain ubp8, hits give low values 0.994 | S. cerevisiae deletion strains, locus YMR231W, strain pep5, hits give low values 1.02 | S. cerevisiae deletion strains, locus YMR263W, strain SAP30, hits give low values 0.999 | S. cerevisiae deletion strains, locus YMR307W, strain GAS1, hits give low values 1.11 | S. cerevisiae deletion strains, locus YNL067W, strain RPL9B, hits give low values 0.99 | S. cerevisiae deletion strains, locus YNL071W, strain lat1, hits give low values 1.03 | S. cerevisiae deletion strains, locus YNL153C, strain GIM3, hits give low values 0.995 | S. cerevisiae deletion strains, locus YNL175C, strain NOP13, hits give low values 1.01 | S. cerevisiae deletion strains, locus YNL183C, strain NPR1, hits give low values 1 | S. cerevisiae deletion strains, locus YNL197C, strain WHI3, hits give low values 1 | S. cerevisiae deletion strains, locus YNL209W, strain ssb2, hits give low values 1.04 | S. cerevisiae deletion strains, locus YNL224C, strain SQS1, hits give low values 0.966 | S. cerevisiae deletion strains, locus YNL233W, strain BNI4, hits give low values 1 | S. cerevisiae deletion strains, locus YNL248C, strain rpa49, hits give low values 1.06 | S. cerevisiae deletion strains, locus YNL250W, strain rad50, hits give low values 0.99 | S. cerevisiae deletion strains, locus YNL271C, strain bni1, hits give low values 0.993 | S. cerevisiae deletion strains, locus YNL298W, strain CLA4, hits give low values 0.995 | S. cerevisiae deletion strains, locus YNL307C, strain MCK1, hits give low values 0.981 | S. cerevisiae deletion strains, locus YNL322C, strain KRE1 (second series), hits give low values 1.02 | S. cerevisiae deletion strains, locus YNL322C, strain KRE1, hits give low values 1.01 | S. cerevisiae deletion strains, locus YNR049C, strain mso1, hits give low values 1.01 | S. cerevisiae deletion strains, locus YNR052C, strain pop2, hits give low values 0.99 | S. cerevisiae deletion strains, locus YOL006C, strain TOP1, hits give low values 1 | S. cerevisiae deletion strains, locus YOL012C, strain htz1 1.34 | S. cerevisiae deletion strains, locus YOL147C, strain pex11, hits give low values 0.988 | S. cerevisiae deletion strains, locus YOR001W, strain rrp6, hits give low values 1.01 | S. cerevisiae deletion strains, locus YOR061W, strain CKA2, hits give low values 1.02 | S. cerevisiae deletion strains, locus YOR069W, strain VPS5, hits give low values 1.01 | S. cerevisiae deletion strains, locus YOR070C, strain gyp1, hits give low values 1.03 | S. cerevisiae deletion strains, locus YOR080W, strain dia2, hits give low values 1.02 | S. cerevisiae deletion strains, locus YOR083W, strain WHI5 (second series), hits give low values 1.02 | S. cerevisiae deletion strains, locus YOR083W, strain WHI5, hits give low values 0.98 | S. cerevisiae deletion strains, locus YOR106W, strain vam3, hits give low values 1.04 | S. cerevisiae deletion strains, locus YOR136W, strain idh2, hits give low values 0.979 | S. cerevisiae deletion strains, locus YOR144C, strain elg1, hits give low values 0.987 | S. cerevisiae deletion strains, locus YOR184W, strain ser1, hits give low values 0.981 | S. cerevisiae deletion strains, locus YOR231W, strain MKK1, hits give low values 1.06 | S. cerevisiae deletion strains, locus YOR265W, strain rbl2, hits give low values 1.02 | S. cerevisiae deletion strains, locus YOR270C, strain vph1, hits give low values 1.05 | S. cerevisiae deletion strains, locus YOR290C, strain snf2, hits give low values 1.04 | S. cerevisiae deletion strains, locus YOR316C, strain cot1, hits give low values 0.996 | S. cerevisiae deletion strains, locus YPL051W, strain arl3, hits give low values 1.04 | S. cerevisiae deletion strains, locus YPL078C, strain atp4, hits give low values 1.03 | S. cerevisiae deletion strains, locus YPL106C, strain sse1, hits give low values 1.03 | S. cerevisiae deletion strains, locus YPL240C, strain hsp82, hits give low values 1.05 | S. cerevisiae deletion strains, locus YPL241C, strain CIN2, hits give low values 1 | S. cerevisiae deletion strains, locus YPL256C, strain CLN2, hits give low values 1.05 | S. cerevisiae deletion strains, locus YPR119W, strain clb2, hits give low values 0.991 | S. cerevisiae deletion strains, locus YPR141C, strain kar3, hits give low values 0.99 | S. cerevisiae deletion strains, locus YPR163C, strain tif3, hits give low values 0.981 | S. cerevisiae deletion strains, locus YPR167C, strain met16, hits give low values 0.989 | S. cerevisiae deletion strains, strain wtn01, hits give low values 0.988 | S. cerevisiae strains, strain wild type, hits give low values 1.01
